Sampled rows, rich in hits. Any-hit rate of the full collection: about 2.9%.
KDM5B inh: KDM5B demethylase inhibition; Q9UGL1; KDM5B demethylase, FDH-coupled NADH fluorescence (FDH is formaldehyde dehydrogenase); Potency, µM (series often up to 57.7 µM), most hits filed as inhibitors; hit rate 2.6% among 220,000; AID 1347165; further: nearly all actives have a fitted effect of over 70% in size
Target sequence (Q9UGL1 whole entry, looked up): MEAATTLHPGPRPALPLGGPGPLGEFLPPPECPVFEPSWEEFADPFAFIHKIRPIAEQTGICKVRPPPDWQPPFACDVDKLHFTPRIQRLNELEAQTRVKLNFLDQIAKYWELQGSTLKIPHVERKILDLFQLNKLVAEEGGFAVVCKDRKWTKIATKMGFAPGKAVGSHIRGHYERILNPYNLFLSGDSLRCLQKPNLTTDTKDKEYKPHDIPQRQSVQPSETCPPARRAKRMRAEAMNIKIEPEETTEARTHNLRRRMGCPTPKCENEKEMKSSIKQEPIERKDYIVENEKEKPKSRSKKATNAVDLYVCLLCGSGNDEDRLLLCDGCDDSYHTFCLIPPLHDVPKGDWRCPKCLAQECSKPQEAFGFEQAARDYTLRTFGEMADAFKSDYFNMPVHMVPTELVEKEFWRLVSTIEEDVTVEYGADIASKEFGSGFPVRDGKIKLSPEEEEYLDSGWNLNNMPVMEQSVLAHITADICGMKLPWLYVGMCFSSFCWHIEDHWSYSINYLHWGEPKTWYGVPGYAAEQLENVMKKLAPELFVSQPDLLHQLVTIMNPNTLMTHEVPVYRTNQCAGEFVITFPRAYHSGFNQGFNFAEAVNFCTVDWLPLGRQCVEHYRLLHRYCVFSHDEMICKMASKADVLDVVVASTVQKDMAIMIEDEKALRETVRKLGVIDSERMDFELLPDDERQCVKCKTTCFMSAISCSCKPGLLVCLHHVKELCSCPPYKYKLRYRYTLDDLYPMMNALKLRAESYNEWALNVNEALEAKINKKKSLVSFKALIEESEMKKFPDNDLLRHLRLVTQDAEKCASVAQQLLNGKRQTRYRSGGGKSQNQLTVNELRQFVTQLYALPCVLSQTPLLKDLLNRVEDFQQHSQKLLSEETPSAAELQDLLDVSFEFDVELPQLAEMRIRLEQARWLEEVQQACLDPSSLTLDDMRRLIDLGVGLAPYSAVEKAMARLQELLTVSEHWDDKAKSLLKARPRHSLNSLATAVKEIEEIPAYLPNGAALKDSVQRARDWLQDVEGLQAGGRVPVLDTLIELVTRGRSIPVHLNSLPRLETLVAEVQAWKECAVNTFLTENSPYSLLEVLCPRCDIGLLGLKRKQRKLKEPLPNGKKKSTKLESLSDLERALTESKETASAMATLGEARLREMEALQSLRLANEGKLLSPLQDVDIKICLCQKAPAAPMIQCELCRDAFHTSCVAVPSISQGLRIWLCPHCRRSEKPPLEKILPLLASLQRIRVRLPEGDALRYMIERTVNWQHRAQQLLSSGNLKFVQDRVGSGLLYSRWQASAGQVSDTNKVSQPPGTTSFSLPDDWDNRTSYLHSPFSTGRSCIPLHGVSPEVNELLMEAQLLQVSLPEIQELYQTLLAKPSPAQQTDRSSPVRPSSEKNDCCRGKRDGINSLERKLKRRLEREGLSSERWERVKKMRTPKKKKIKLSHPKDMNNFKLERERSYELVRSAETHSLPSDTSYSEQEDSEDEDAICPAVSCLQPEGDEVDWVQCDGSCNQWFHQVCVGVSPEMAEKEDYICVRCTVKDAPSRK
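Measured: NADH fluorescence change, 30 min, RT. System: KDM5BΔAP 200 nM final, H3K4me3 peptide, α-KG, Fe(II), ascorbate, NAD⁺ plus FDH, pH 7.5 HEPES. Compounds: titrated, 10 min pre-incubation with enzyme.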
IP6K1 inhibitor: IP6K1 kinase inhibition; Q92551; IP6K1 kinase, ADP-Glo luminescence, 2 h; stronger effect = lower value; activity change, % (series mostly up to about 58 µM); hit rate 0.81% among 140,000; AID 1645851; in the data active means activity change below about -25%
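ADP-Glo luminescence measures ADP made by human IP6K1 during a 2 h RT reaction with ATP/IP6 (mix at 1.3 mM/130 uM); top library doses 57.5 and 19.1 uM final.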
SNCA viab count: counter-screen for SNCA expression inhibitors: cell viability; AID 1671193; HEK-293-SNCA-luc viability, GF-AFC fluorescence, 24 h; Potency, µM (series often up to 57.1 µM), hits mostly cytotoxic; hit rate 0.12% among 150,000; further: nearly all actives have a fitted effect of over 30% in size
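Cytotoxicity counterscreen: after 24 h compound treatment of genome-edited SNCA-luciferase HEK-293 cells, live-cell protease substrate GF-AFC read by fluorescence after 30 min; activity scaled between DMSO (0%) and medium-only (-100%), curves Hill-fitted.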
SNCA expr inh: inhibitors of alpha-synuclein (SNCA) gene expression; HEK-293 SNCA-luciferase knock-in, luminescence, 24 h; Potency, µM (series often up to 57.2 µM), usual class: inhibitors; hit rate 0.17% among 140,000; AID 1671194; further: nearly all actives have a fitted effect of over 45% in size
IP6K1 conf: confirmation of human IP6K1 inhibitors; shares compounds with IP6K1 inhibitor; recombinant IP6K1 kinase, ADP-Glo luminescence, 2 h; Potency, µM (series often up to 49 µM), most hits filed as inhibitors; hit rate 13% among 1,200; AID 1645852; further: nearly all actives have a fitted effect of over 65% in size
Of the large screens only hits and unclear results are named; the others gave an inactive call (follow-up assays come after a bar, where shown). Unless noted, the call rests on the fitted dose curve; in most records, active means well fitted curve in the direction sought with a large enough effect; inconclusive means small, poorly fitted or top-dose-only effect, or another doubt; inactive means no such curve, though single readings can be large; an effect the other way counts as inactive or inconclusive.

COCCNC(=O)[C@@H]1CCC[C@@H](NCc2ccc(C(F)(F)F)cc2)CN(C)C(=O)C1	none
O=C(c1ccccc1)N1CCC12Cc1ccccc1NC2=O (centres undefined)	none
COc1ccc(Br)cc1[C@@H]1Nc2ccc(C(=O)O)cc2[C@@H]2C=CC[C@@H]21	KDM5B inh inconclusive, IP6K1 inhibitor -40 | IP6K1 conf inconclusive
O=C1NC(=O)/C(=C/c2ccc3c(c2)OC(F)(F)O3)S1	IP6K1 inhibitor -37 (no result: KDM5B inh) | IP6K1 conf inconclusive
Cc1cc(C)cc(NC(=S)N2CC(C)OC(C)C2)c1 (centres undefined)	none (no result: IP6K1 inhibitor, SNCA viab count, SNCA expr inh)
CC1(C)CC(Nc2nccc(C(F)(F)F)n2)CC(C)(C)N1	none (no result: IP6K1 inhibitor, SNCA viab count, SNCA expr inh)
COc1cccc(-c2cnc3[nH]cc(CC(=O)NCc4cccnc4)c3c2)c1	KDM5B inh inconclusive, IP6K1 inhibitor -27 | IP6K1 conf inconclusive
Cc1ccc(-n2nc(CO)c(C(=O)NC(C)CCCc3ccccc3)n2)cc1 (centres undefined)	IP6K1 inhibitor -31 | IP6K1 conf inactive
Cc1ccc(CNc2oc(-c3ccc(COc4ccc(Cl)cc4)o3)nc2C#N)cc1	KDM5B inh inconclusive, IP6K1 inhibitor -30 | IP6K1 conf inactive
Cc1ccc(CNC(=O)c2ccc3c(c2)NC(=O)C(CS(=O)(=O)Cc2cccc(F)c2)N3)cc1 (centres undefined)	KDM5B inh inconclusive, IP6K1 inhibitor -35 | IP6K1 conf inactive
CCOC(=O)CNC(=O)C(F)(F)C(F)(F)C(F)(F)C(F)(F)C(=O)NCC(=O)OCC	none (no result: IP6K1 inhibitor, SNCA viab count, SNCA expr inh)
Cc1nc(NC2CCCC2)ncc1C(=O)O	KDM5B inh inconclusive
CN1CCN(Cc2ccc(-c3cnc4[nH]cc(-c5ccc6[nH]ccc6c5)c4c3)cc2)CC1	IP6K1 inhibitor -46.6 (no result: KDM5B inh, SNCA expr inh) | IP6K1 conf 9.2µM
Cc1ccc(/C=C/c2nc3ccccc3[nH]2)cc1	KDM5B inh inconclusive, IP6K1 inhibitor -41 | IP6K1 conf 10µM
CS(=O)(=O)c1oc(-c2ccc(F)cc2)nc1S(=O)(=O)c1ccc(Cl)cc1	none
CCCCC(=O)Nc1ccccc1C(=O)OCc1cc(=O)n2nc(C3CCCCC3)sc2n1	KDM5B inh inconclusive, IP6K1 inhibitor -28 | IP6K1 conf inactive
CCc1nc2ccccc2c(C(=O)OCC(=O)NC2CCCC2)c1C	none (no result: IP6K1 inhibitor, SNCA viab count, SNCA expr inh)
O=C(Nc1ccc2c(N3CCCC3)ncnc2c1)c1ccc(Br)cc1	KDM5B inh inconclusive, SNCA viab count inconclusive, SNCA expr inh inconclusive
Cc1ccccc1CNC(=O)c1sc2ncnc(N(C)C3CCCCC3)c2c1C	KDM5B inh inconclusive, IP6K1 inhibitor -28 | IP6K1 conf inactive
Cc1ccc(NC(=O)c2cc(S(=O)(=O)N3CCCc4ccccc43)ccc2F)cc1F	IP6K1 inhibitor -29 | IP6K1 conf inactive
CS(=O)(=O)NCCc1ccc(C(=O)CSc2ccc(F)cc2)s1	none (no result: IP6K1 inhibitor, SNCA viab count, SNCA expr inh)
COc1cc(S(=O)(=O)N2CCc3c(nc[nH]c3=O)C2)c(OC)cc1C	IP6K1 inhibitor -30 | IP6K1 conf inactive
c1cn(-c2ccc(-c3nc(C4CCOC4)no3)cc2)cn1 (centres undefined)	IP6K1 inhibitor -28 | IP6K1 conf inactive
COc1cccc(CNC(=O)c2ccc3nnc(Cc4ccco4)n3c2)c1	IP6K1 inhibitor -33 (no result: KDM5B inh) | IP6K1 conf inconclusive
CC(=O)n1c(C=Nc2ccc(Cl)cc2)c(O)c2ccccc21	none (no result: IP6K1 inhibitor, SNCA viab count, SNCA expr inh)
O=C(N[C@@H]1CN(Cc2ccccn2)CCC[C@H]1O)c1ccc(OCc2ccccc2)cc1	IP6K1 inhibitor -33 | IP6K1 conf inactive
CCc1cccc(N(C)C(N)=Nc2cccc3ccccc23)c1	none (no result: KDM5B inh)
Cc1ccc(S(=O)(=O)C(CNC(=O)c2ccccc2F)c2cccs2)cc1 (centres undefined)	none
COc1ccccc1NC(=O)c1c(NC(=O)c2ccccc2Cl)sc2c1CCC2	IP6K1 inhibitor -31 | IP6K1 conf inactive
CCn1cc(CNC(=O)Nc2cccc(Cl)c2)c(C)n1	none (no result: IP6K1 inhibitor, SNCA viab count, SNCA expr inh)
O[C@@H]1C[C@@H](c2nc(-c3ccc(F)cc3)no2)N(CC2CCCCC2)C1	none
O=C1NC2(CCCN(Cc3ccsc3)C2)COc2ccccc21 (centres undefined)	KDM5B inh inconclusive
Cc1c(O)nc(SCC(=O)Nc2ccc(Cl)cc2Cl)n(-c2ccc(F)cc2)c1=O	IP6K1 inhibitor -26.7 | IP6K1 conf inconclusive
Cn1cc(-c2ccc(Cl)cc2)cc1C(=O)O	none
CCn1cc(-c2ccc(C)cc2)cc1C(=O)N1CCC(C)CC1	IP6K1 inhibitor -30 | IP6K1 conf inconclusive
Cc1ccc(CSc2oc(-c3ccco3)nc2S(=O)(=O)c2ccc(Br)cc2)cc1	KDM5B inh inconclusive, IP6K1 inhibitor -32, SNCA viab count inconclusive | IP6K1 conf inactive
CC(=O)Nc1nc2ccccc2n1Cc1ccccc1Cl	none (no result: IP6K1 inhibitor, SNCA viab count, SNCA expr inh)
NC(=O)c1cc(-c2ccccc2F)cc2c1OCCN2Cc1cccnc1	KDM5B inh 35µM, IP6K1 inhibitor -25 | IP6K1 conf inconclusive
CCOC(=O)c1ccc(NC(=O)CC2C(=O)N(c3ccccc3)C(=O)N2Cc2ccc(C)cc2)cc1 (centres undefined)	IP6K1 inhibitor -40, SNCA expr inh inconclusive | IP6K1 conf inconclusive
CNC(=O)NC(=O)C(C)Sc1nnc(-c2ccccc2Cl)n1-c1cccc(C(F)(F)F)c1 (centres undefined)	none (no result: IP6K1 inhibitor, SNCA viab count, SNCA expr inh)
Cc1ccc2nc(C)ccc2c1	none (no result: IP6K1 inhibitor, SNCA viab count, SNCA expr inh)
Cc1ccc(OCC(=O)Nc2ccc3nc(SCCOc4ccccc4)sc3c2)cc1	IP6K1 inhibitor -27.4 | IP6K1 conf inactive
COc1ccc(CNC(=O)CSc2ncc3c(n2)-c2cc(Cl)ccc2N(Cc2ccccc2)S3(=O)=O)cc1	IP6K1 inhibitor -27 | IP6K1 conf inactive
Cc1csc(SCC(=O)C(C)(C)C)n1	none (no result: IP6K1 inhibitor, SNCA viab count, SNCA expr inh)
CC(=O)Nc1ccc(NC(=O)c2cc3n(n2)CC(c2ccc(Cl)cc2)OC3)cc1 (centres undefined)	KDM5B inh inconclusive
COc1ccc(N(Cc2cc3ccccc3[nH]c2=O)S(C)(=O)=O)cc1	none (no result: IP6K1 inhibitor, SNCA viab count, SNCA expr inh)
CN(Cc1ccc(F)cc1)c1ccc2ncc(Nc3cccc(N[S+](C)(=O)[O-])c3)n2n1	KDM5B inh inconclusive
O=C(N[C@@H]1CCOC[C@H]1Oc1cccc(F)c1)c1cnc2ccccn2c1=O	KDM5B inh 35.5µM, IP6K1 inhibitor -42.4 | IP6K1 conf inactive
CCNc1c(NS(=O)(=O)c2ccc(C)cc2)c(=O)oc2ccccc12	none (no result: IP6K1 inhibitor, SNCA viab count, SNCA expr inh)
O=C(NCCc1ccccn1)c1ccnc(-c2nnc3ccc(Nc4ccccc4)nn23)c1	KDM5B inh inconclusive, IP6K1 inhibitor -37 | IP6K1 conf inconclusive
Cc1ccc(N(C)C(=O)c2cnc(N3CCOCC3)c3ccccc23)cc1C	none

Compound activity: PubChem, National Center for Advancing Translational Sciences (NCATS)
